# Only a selection was taken, and hits are over-represented in it overall.
# AmpC inh no detg: blocks E. coli AmpC beta-lactamase in detergent-free assay. P00811. AmpC nitrocefin hydrolysis, absorbance 480 nm, 0.0001% Triton. Potency, µM (series often up to 57.1 µM), for the others: at the highest dose activity change, negative = inhibition, most hits filed as inhibitors. 330,000 tested, 0.52% active. AID 485341;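 further: potency means the concentration at half of the fitted maximal effect; plate controls were no compound for no effect and no enzyme for full effect; nearly all actives have a fitted effect of over 20% in size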
# Target sequence (P00811 whole entry, looked up): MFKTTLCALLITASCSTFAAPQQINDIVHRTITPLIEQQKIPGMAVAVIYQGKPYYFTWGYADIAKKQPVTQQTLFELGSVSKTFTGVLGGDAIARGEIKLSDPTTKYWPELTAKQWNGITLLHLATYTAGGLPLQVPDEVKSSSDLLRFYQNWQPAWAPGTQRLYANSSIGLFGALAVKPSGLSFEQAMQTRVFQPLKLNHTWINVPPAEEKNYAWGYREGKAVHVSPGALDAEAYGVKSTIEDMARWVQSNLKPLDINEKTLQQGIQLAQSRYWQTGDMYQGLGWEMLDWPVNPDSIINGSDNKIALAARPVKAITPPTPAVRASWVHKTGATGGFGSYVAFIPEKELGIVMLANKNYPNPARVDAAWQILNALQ
#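 AmpC (5.3 nM in the dispensed reagent) in 20 mM phosphate pH 7.0 with 0.01% (detergent screen) or 0.0001% Triton X-100 was preincubated with compounds for 15 min at room temperature. Nitrocefin was then added from an 800 uM solution, and hydrolysis was followed at 480 nm.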
# AMA1-RON2 inh: inhibitors of Plasmodium falciparum AMA1-RON2 interaction. Potency, µM (doses to about 58.2 µM), without a hit: top-dose activity change, negative = inhibition, usual class: inhibitors. AlphaScreen AMA1-biotinylated RON2 peptide binding. 360,000 tested, 0.2% active;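 further: potency means the concentration at half of the fitted maximal effect; 0% = vehicle wells and -100% = peptide control; nearly all actives have a fitted effect of over 45% in size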
#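 AMA1 (3D7) with his tag at 25 nM final met compounds first, then biotinylated RON2 peptide at 25 nM; detection used donor plus acceptor beads, 10 µg/mL apiece, read by AlphaScreen after 30 min at room temperature.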
# SARS PLP yeast: inhibitors of SARS-CoV papain-like protease in yeast | S. cerevisiae expressing SARS-CoV PLpro, growth rescue | Potency, µM (series often up to 32.9 µM), inactives show at the top dose activity, positive = growth rescue, most hits filed as activators | 330,000 tested, 0.19% active; calls by dose curve; further: potency means the concentration at half of the fitted maximal effect; 0% is about no effect; nearly all actives have a fitted effect of over 55% in size
# AmpC inh detg: inhibitors of E. coli AmpC beta-lactamase with detergent; P00811; AmpC hydrolysis of nitrocefin, absorbance 480 nm, 0.01% Triton; Potency, µM (top dose mostly 114 µM), inactives show top-dose activity change, negative = inhibition, hits mostly inhibitors; 370,000 tested, 0.041% active; AID 485294;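 further: potency means the concentration at half of the fitted maximal effect; 0% = no-compound wells and -100% = no-enzyme wells; nearly all actives have a fitted effect of over 25% in size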
#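 20 mM phosphate pH 7.0 + 0.01% (detergent screen) or 0.0001% Triton X-100; 5.3 nM AmpC reagent; cpd preinc 15 min RT; nitrocefin (800 uM stock) to start; A480 q20 s × 4 min; Activity was normalised to no-enzyme and no-compound control wells.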
# Cycloheximide cs: counter-screen hit for Shiga toxin inhibitors, cycloheximide; cell reporter, cycloheximide protein synthesis inhibition counterscreen; max response, %; 300,000 tested, 12% active; AID 2314; in the data active means max response mostly above about 13%, no sharp cut-off; inactive means mostly below about 14%; further: read at 38.3 µM for the half of the compounds with a filed dose; 0% is about no effect
# Shiga toxin inh: blocks Shiga toxin action in Vero cells. AID 2315. Vero cells, Shiga toxin protein synthesis inhibition reporter. 290,000 tested, 9.2% active. inhibition, % at 38.7 µM; in the data active means inhibition mostly above about 28%, no sharp cut-off; inactive means mostly below about 43%; further: 0% is about no effect
# * hit, by the source's call; u = inconclusive; x = no result given; [ ] = remark or other dose. Unless noted, the call rests on the fitted dose curve; in most records, active means well fitted curve in the direction sought with a large enough effect; inconclusive means small, poorly fitted or top-dose-only effect, or another doubt; inactive means no such curve, though single readings can be large; an effect the other way counts as inactive or inconclusive.
SMILES,AmpC inh no detg,AMA1-RON2 inh,SARS PLP yeast,AmpC inh detg,Cycloheximide cs,Shiga toxin inh
Clc1ccc(N=C2SCCS2)cc1,-22%,-4%,-1%,2%,46*,76*
Cc1cc2nn(-c3ccc(Cl)cc3)nc2cc1N,-2%,9%,5%,-7%,50*,113*
C=CCn1c(SCC(=O)c2c(N)n(C3CC3)c(=O)[nH]c2=O)nnc1-c1ccoc1C,-24%,8%,2%,-2%,x,x
O=C(N/N=C/c1cccc2cccnc12)c1ccccc1O,-30%,-75%,-3%,0%,32*,84*
CC1=C(n2ccnc2)CCC1=O,x,10%,x,x,x,x
Nc1nc(SCC(=O)Nc2ccccc2)nc2nc3c(cc12)CCCC3,16µM*,0%,-11%,-4%,17*,63*
COc1cccc(C(=O)Oc2ccccc2/C=C\C(=O)c2cc3ccccc3o2)c1,-58%,-3%,5%,16%,86*,63*
CCOC(=O)c1cc[nH]c1CC(=O)NC,-7%,-10%,-1%,-14%,-3,2
CCOC(=O)CSc1ccc(S(=O)(=O)N2CCCC2)cc1[N+](=O)[O-],-8%,-10%,-2%,-1%,2,-4
Nn1c(SCc2ccccc2)nc2c(cnn2-c2ccccc2)c1=O,-14%,69%,-1%,-11%,23*,76*
CCN(CCn1cccn1)Cc1cn[nH]c1-c1ccc(-c2ccccc2)cc1,133%,-2%,-2%,-4%,11,42
CCOC(=O)C1(Cc2ccccc2)CCN(Cc2cccc(OC)c2O)CC1,36%,-7%,0%,6%,2,-3
COc1ccccc1N(CC(=O)NC(C)(C)C)C(=O)CCC(=O)Nc1ccccn1,-3%,0%,-3%,2%,-1,-2
CCCC(=O)c1ccc(N2CCN(C(=O)OCC)CC2)c(F)c1,1%,3%,3%,-3%,23,54
Cc1ccc(C)c(C(=O)CSc2nc3ccccc3c(=O)[nH]2)c1,-31%,-3%,1%,0%,-2,-1
COC(=O)c1cccc(C(=O)Oc2cccc(Br)c2)n1,-4%,39%,-3%,2%,-3,-15
COc1ccc(/C=C/c2nc(-c3ccccc3O)n[nH]2)cc1,-12%,69%,-24%,-10%,70*,74*
COc1ccc(N2CCN(c3cc(C)c4ccccc4n3)CC2)cc1,1%,u,-7%,9%,7,2
O=C(Nc1ccccc1)C1=C[C@H](c2ccccc2)C[C@H](OCc2ccc(CO)cc2)O1,-3%,10%,-2%,9%,32*,53*
CC(=O)Nc1ccc(NCc2cccs2)cc1,1%,0%,5%,2%,12,28
O=C(c1ccco1)c1cn(Cc2ccccc2Cl)c2ccccc12,-8%,-5%,-32%,4%,42*,71
O=C(Nc1cc(Cl)ccc1O)c1cc(-c2ccco2)on1,-38%,5%,-2%,-6%,40*,80*
COc1ccc(C2SCCN2C(=S)Nc2cccc(Cl)c2)cc1 (stereo not drawn),-23%,4%,8%,-7%,7,12
O=C(O)c1ccc(Nc2nc3c(s2)CCCC3)cc1,-14%,-8%,0%,-2%,-5,-32
CN1C(C(=O)NCc2ccco2)CC2Cn3c(nc4cc(Cl)c(Cl)cc43)C21 (stereo not drawn),11%,-7%,2%,-5%,13*,2
CCc1ccc(-n2c(=O)c3c(C)c(C(=O)N(C)C)sc3n(Cc3cccc(C)c3)c2=O)cc1,x,x,x,2%,x,x
CCN(CC)c1ccc(C=Nc2ccccc2)c(O)c1,-9%,-13%,-1%,-10%,5,35
COc1ccccc1C(=O)N/N=C/c1c[nH]c2ccccc12,-26%,3%,0%,4%,32*,42*

# Bioassay records as filed in PubChem BioAssay.
